What is called inhibition is the drop in the measured response relative to a control, in per cent.

The whole screen tested about 320,000 compounds, of which about 2,800 (0.88%) were called active. The sample as a whole holds a higher share of actives than the screen did. Unmarked numbers belong to inactive results.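 The calls were made as follows: active = inhibition above the mean inhibition of all tested compounds plus 3 SD, computed separately for each screening campaign (cut at about 15% in these data); inactive = the rest.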

The source of these data is PubChem BioAssay AID2235 (The Scripps Research Institute Molecular Screening Center, 2010).

This experiment deals with Serine/threonine-protein phosphatase PP1-alpha catalytic subunit (Homo sapiens) (UniProt P62136). Briefly: inhibition of human PP1 catalytic subunit – biochemical, fluorescence, OMFP substrate, single point, counter-screen for PP5 inhibitor project, primary screen (AID 2235). Conditions: purified PP1alpha, at 6.7 µM, hits give high values. A general note: The purpose of a counterscreen is to sort out artefacts and off-target activity.
Chain of Serine/threonine-protein phosphatase PP1-alpha catalytic subunit (Homo sapiens) (P62136 whole entry, looked up): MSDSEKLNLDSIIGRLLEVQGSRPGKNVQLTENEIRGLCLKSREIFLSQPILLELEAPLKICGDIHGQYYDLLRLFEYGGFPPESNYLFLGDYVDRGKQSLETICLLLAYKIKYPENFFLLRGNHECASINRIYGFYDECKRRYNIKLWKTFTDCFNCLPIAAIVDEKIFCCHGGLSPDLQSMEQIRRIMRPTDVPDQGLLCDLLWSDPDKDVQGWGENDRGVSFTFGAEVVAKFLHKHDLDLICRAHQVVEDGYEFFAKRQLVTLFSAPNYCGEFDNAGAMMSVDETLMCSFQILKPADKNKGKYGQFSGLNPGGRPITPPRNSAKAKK
`O=C(O)CC(CC(=O)N1CCOCC1)c1ccccc1` (stereo not drawn): the inhibition is -2.86%.
`CCOC(=O)N1CCN(S(=O)(=O)c2cc3c(cc2C)NC(=O)CO3)CC1`: the inhibition is -2.81%.
To `O=C(Nc1ccc(S(=O)(=O)Nc2nccs2)cc1)c1cc(=O)[nH]c2ccccc12` belongs 0.73%; to `CCN(CC)CCCNC(=O)CCc1ccccc1`, -3.5%; to `O=C(COC(=O)c1ccc(Oc2ccccc2)cc1)Nc1nnc(-c2ccccc2)o1`, 23.5% (active).
For the molecule `C[N+](C)(C)CCOP(=O)([O-])OC[C@H](O)CO`, the inhibition was -5.96%.
Take `C#CCOCCOCCOCCNc1nc(N2CCN(C(=O)[C@H](C(C)C)n3cc(CCO)nn3)CC2)nc(N2CCN(C(=O)[C@H](C(C)C)n3cc(CCO)nn3)CC2)n1`: the inhibition was -0.91%.
To `CCCCCCCC[n+]1cccc(C(=O)N2c3c(nc(N)[nH]c3=O)NC(C)C2C)c1` (stereo not drawn) belongs -2.25%; to `CCCc1ccc(OCC(=O)NNC(=S)NC(=O)c2ccco2)cc1`, 18.6% (active); to `O=C1CC(c2ccccc2)=NN1c1ccc([N+](=O)[O-])cc1`, 15.4% (active).
For `CCOc1cc(C2C(C(=O)c3ccco3)=C(O)C(=O)N2Cc2ccccc2)ccc1O` (stereo not drawn) the value was 4.74%; for `COc1ccc(N2CCN(S(=O)(=O)c3ccc4c(c3)NC(=O)C(C)C(=O)N4)CC2)cc1` (stereo not drawn), -1.74%; for `COC(=O)c1ccc(-c2c(-c3ccccc3)ncc3cc(OC)c(OC)cc23)cc1`, 1.2%.
As to `COc1cccc(N2CCN(c3ccc4nnc(CCC(=O)N5CCN(C)CC5)n4n3)CC2)c1`, the inhibition is -3.98%.
With `O=C(NCc1ccccn1)c1ccc2nc(-c3ccco3)c(-c3ccco3)nc2c1`, the inhibition was 31.1% (active).
To `COc1ccc(S(=O)(=O)N(C)CC(=O)N2CCCC2)cc1Cl` belongs -3.22%.
For `CN1OC(COC(=O)c2ccc(Cl)cc2)CC1c1ccccc1` (stereo not drawn) the value was 1.23%; for `C=CCn1c(=S)[nH]c2scc(-c3ccco3)c2c1=O`, 18.8% (active).
Take `O=C(CN1C(=O)C2C3C=CC(C3)C2C1=O)NCC1COc2ccccc2O1` (stereo not drawn): the inhibition was 0.06%.
In the case of `Cc1nn(-c2ncc(C(F)(F)F)cc2Cl)c(=O)n1-c1ccccc1`, the inhibition was -0.83%.
With `Cc1ccc(NC(=O)Nc2cccc(C(F)(F)F)c2)nc1`, the inhibition was 2.27%.
To `Clc1ccccc1CSc1nnc(-c2ccco2)c(-c2ccco2)n1` belongs 24.6% (active); to `O=C(Nc1nnc(-c2ccco2)o1)c1ccc(S(=O)(=O)N2CCOCC2)cc1`, 1.14%.
`CCC(=O)NC(=Nc1nc2ccccc2s1)NC(=O)CC`: the inhibition was -4.21%.
To `Cc1nn(C)cc1CNC(=O)Nc1ccc(Cl)cc1` belongs -6.68%.
Consider `COc1ccc(-c2ocnc2C(=O)Nc2ccc3c(c2)CCC3)cc1`, for which the inhibition is -2.76%.
To `CN(C)c1ccc(/C=N/Nc2cc(N3CCOCC3)nc(N3CCOCC3)n2)cc1` belongs -2.51%; to `CC(C)c1ccc(/C=C/C(=O)NNC(=O)c2cccnc2)cc1`, -4.56%; to `COc1cc(OC)c(/C=N/NC(=O)c2ccc([N+](=O)[O-])cc2)cc1Br`, -0.65%.
Turning to `COC(=O)Cc1cc(=O)n(-c2nc3ccccc3s2)[nH]1`, the inhibition was 19.6% (active).
Consider `Cc1c(-c2nn(C)c(=O)c3ccccc23)oc2ccc(F)cc2c1=O`, for which the inhibition is 3.07%.
As for `c1ccc(C(c2ccccc2)N2CCN(Cc3nnnn3C3CCCCC3)CC2)cc1`, the inhibition is 1.36%.
As to `COc1ccc(-c2cc(C(F)(F)F)n3nc(C(=O)N4CCOCC4)c(Cl)c3n2)cc1`, the inhibition is -1.63%.
For `O=C1Nc2cc(C(=O)N3CCN(c4ccc(F)cc4)CC3)ccc2NC1CSCc1cccc(F)c1` (stereo not drawn) the value was 14.3%; for `CCNC(=O)NC(=O)C(C)OC(=O)c1cc(S(=O)(=O)N2CCCCCC2)ccc1OC` (stereo not drawn), 1.67%.
With `CC(C)(C)OC(=O)N1CCC(NC(=O)c2[nH]cnc2C(=O)N[C@@H](Cc2ccccc2)C(=O)OCc2ccccc2)CC1`, the inhibition is 5.67%.
For `Cc1ccc(NC(=O)CN(C)C(=O)COC(=O)c2nccnc2N)cc1` the value was 6.11%.
For `Cc1ccc(NC(=S)Nc2ncccc2C)c(C)c1`, the inhibition was -1.13%.
For `C=CCn1c(=NC(=O)c2cccs2)sc2cc(NC(C)=O)ccc21` the value was 14.5%; for `CC(C)CCSc1ncnc2c1oc1nc3c(cc12)COC(C)(C)C3`, -3.04%.
To `Oc1ccccc1C1=NN(c2ccccc2)C(c2ccccc2)C1` (stereo not drawn) belongs 0.4%; to `C=CCn1c(=N)n(CC(O)COc2ccc(OC)cc2)c2ccccc21` (stereo not drawn), -0.92%; to `COc1ccc(NC(=O)CN(C)C(=O)c2cc(C3CC3)nn2-c2ccccc2)cc1`, -0.28%.
With `CCOc1ccc(NC(=O)CCNC(=O)c2ccc(Br)cc2)cc1`, the inhibition is 1.21%.
For `CCOc1ccc(C(O)Cn2c(=N)n(CCN3CCCCC3)c3ccccc32)cc1` (stereo not drawn) the value was 0.66%; for `NS(=O)(=O)c1ccc(NC(=S)Nc2ccc(Br)c(Cl)c2)cc1`, 0.34%.
To `NC(=O)c1ccsc1NC(=O)c1ccco1` belongs 1.47%; to `Cc1ccc2c(CN3CCN(S(=O)(=O)c4ccccc4C(F)(F)F)CC3)cc(=O)oc2c1`, 16.8% (active); to `CC(C)c1nnc(NC(=O)CCC(=O)N2CCN(c3cccc(Cl)c3)CC2)s1`, -3.62%.
For `CCOc1cc(N2CCOCC2)c(OCC)cc1NC(=O)COc1cccc2cccnc12` the value was 2.8%; for `N#Cc1ccccc1S(=O)(=O)N1CCN(Cc2c(O)ccc3ccccc23)CC1`, 0.2%; for `Cc1nc(/N=C(\N)NC(=O)NC2CCCCC2)nc2ccccc12`, 18.6% (active).
Turning to `O=C(Nc1nc(-c2ccco2)c(-c2ccco2)s1)c1ccco1`, the inhibition is 26.9% (active).
To `Cc1ccc(N(C(=O)c2ccc(CN3CCOCC3)o2)C(C(=O)NCCC(C)C)c2cccs2)c(C)c1` (stereo not drawn) belongs -1.98%.
For `O=C(Nc1ccccc1N1CCN(C(=O)c2ccccc2)CC1)c1ccco1` the value was 0.05%; for `Cc1ccc(NC(=O)NC(=O)N(C2CCCCC2)S(=O)(=O)c2ccccc2)cc1`, 0.85%.
For `O=C(COc1ccccc1Cl)N1N=C(c2cccs2)CC1c1ccco1` (stereo not drawn) the value was 7.67%; for `O=C(O)c1ccccc1C(=O)NC1=NN(c2ccccc2)CC1`, 2.04%; for `COc1ccccc1/C=N\Nc1cc(C)nc(-n2nc(C)cc2C)n1`, 30.7% (active).
As for `O=C(Nc1cccc(F)c1)c1cc(-c2ccco2)nc2ccccc12`, the inhibition is 17% (active).
With `CSCc1nnc(NC(=O)c2ccc(S(=O)(=O)N3CCCCC3C)cc2)o1` (stereo not drawn), the inhibition was 16.8% (active).
For `C#CCOCCOCCOCCNc1nc(N2CCN(C(=O)[C@H](CCCCN)n3cc([C@@H](N)C(C)CC)nn3)CC2)nc(N2CCN(C(=O)[C@H](Cc3ccc(O)cc3)n3cc([C@@H](N)C(C)CC)nn3)CC2)n1` (stereo partly drawn) the value was 5.1%.
`CCN(CC(=O)NCc1cccs1)C(=O)c1ccc(OC)c(S(=O)(=O)N2CCOCC2)c1`: the inhibition was -5.16%.
On to `Clc1ccc(-n2nnnc2-c2cnc(-c3ccccn3)nc2-c2cccs2)cc1`, for which the inhibition was 75.5% (active).
For the molecule `Cc1c(Cl)c([N+](=O)[O-])nn1CC(=O)NCC1CCCO1` (stereo not drawn), the inhibition is -3.7%.
For `CCO/N=C(/C)c1c(O)cc(-c2ccccc2)n(-c2ccccc2)c1=O` the value was -2.6%; for `CCc1ccc(N(CC)c2ncnc3nc[nH]c23)cc1`, 2.16%.
For the molecule `CCOC(=O)c1c(S(=O)(=O)Nc2ccc(CN3CCC(C)CC3)cc2)c(C)n(C)c1C`, the inhibition is 2.36%.
As to `COc1ccc(NS(=O)(=O)c2cc(NC(=O)C3CCCCC3)ccc2N2CCOCC2)cc1`, the inhibition is 0.37%.
To `CS(=O)(=O)c1ccc2c(c1)SC1=NC(=O)/C(=C/c3ccco3)C(=N)N12` belongs 24.5% (active).
To `CN(CCOc1ccccc1)C(=O)c1cc(-c2ccco2)nc2ccccc12` belongs 11%.
To `CC1(C)O[C@@H]2[C@H](O1)[C@@H](COS(=O)(=O)O)O[C@H]2n1ccc(=O)[nH]c1=O` belongs 1.54%; to `O=C(/C=C/c1ccc(F)cc1)NCCNC(=O)/C=C/c1ccc(F)cc1`, -0.56%; to `CCOc1ccc(-c2n[nH]c(=S)n2/N=C/c2cc3c(cc2[N+](=O)[O-])OCO3)cc1`, 1.23%.
Consider `C=CCOC(=O)C1=C[C@@H](c2ccc3c(c2)OCO3)C[C@@H](OCCCCO)O1`, for which the inhibition is 5.48%.
To `COc1ccc(/C=N/NC(=O)CNC(=O)c2ccc(S(=O)(=O)N3CCCC3)cc2)c(OC)c1` belongs 0.14%; to `Fc1cccc(Cl)c1COc1ccc(-c2nnco2)cc1`, 0.3%; to `Cc1cccc(OCC(O)Cn2c(=N)n(CCN3CCOCC3)c3ccccc32)c1` (stereo not drawn), 26% (active).
For `CNC(=O)C1CCN(S(=O)(=O)c2c(C)noc2/C=C/c2cccc(C)c2)CC1` the value was 0.59%; for `COC(=O)CCCC1=CC2=C(c3ccccc3)C(=O)C(C)(OC(=O)C3CCCC3)C(=O)C2=CN1c1ccc(OC)cc1` (stereo not drawn), -4.53%.
Turning to `Clc1ccc2c(c1)C1=C(C(c3ccncc3)O2)C(c2ccc(Br)cc2)n2ncnc2N1` (stereo not drawn), the inhibition was 20.3% (active).
Regarding `CCn1cc(CN2CCCC(CNS(=O)(=O)Cc3ccccc3)C2)cn1` (stereo not drawn), the inhibition is 0.72%.
For `COc1ccc(C2C(C(C)=O)=C(O)C(=O)N2Cc2cccnc2)cc1` (stereo not drawn) the value was -4.55%; for `CCN(CCNC(=O)C1=C(C)C(=O)OC12CCC(C)CC2)c1ccccc1` (stereo not drawn), -1.92%; for `O=C(O)C(c1ccccc1)N1C(=O)/C(=C\c2ccc(-c3cccc(Cl)c3)o2)SC1=S` (stereo not drawn), 18.4% (active).
Take `Cc1c(CC(=O)N2CCN(C(=O)C3COc4ccccc4O3)CC2)c(=O)oc2c(O)c(O)ccc12` (stereo not drawn): the inhibition is 3.96%.
For `Cc1cc(C)cc(NC(=O)Cn2cnc3c(nnn3Cc3ccc(F)cc3)c2=O)c1` the value was 8.94%; for `Cc1ccc(N2NC(=O)/C(=C/C=C/c3ccco3)C2=O)cc1C`, 1.04%.
To `C=CCSc1nnc(N2C(=O)C(O)=C(C(=O)c3ccco3)C2c2ccc(F)cc2)s1` (stereo not drawn) belongs 10.6%; to `COCCNC(=O)c1ccccc1NS(=O)(=O)c1ccc(C)c([N+](=O)[O-])c1`, -0.54%; to `CC(C)n1ncc2c(C(=O)NCc3ccccc3CN(C)C)cc(C3CC3)nc21`, 3.23%.
To `Cc1cc(N2C(=O)C(O)=C(C(=O)c3ccc(C)o3)C2c2ccc(OCc3ccccc3)cc2)no1` (stereo not drawn) belongs 26.8% (active).
Consider `COc1ccc(CN2CCN(Cc3ccc(OC)c(OC)c3OC)CC2)cc1`, for which the inhibition was -0.69%.
